Assay results from PubChem BioAssay.
Several values for one entry are separate records, joined by “and”; a condition that tells them apart may be missing. Equal entries are not always repeated. Where a structure was tested more than once in an assay, its records may differ in their call. Activity calls are given as the source filed them.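 The calls were made as follows, unless noted: active = growth inhibition above 50% at the single 2 µM test dose, taken to imply half-maximal potency below 2 µM; inactive = the rest.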

Assay: antimalarial activity against Dd2 strain (AID 2302);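 also: 0% = DMSO untreated growth and 100% = chloroquine plus artemisinin killed control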
Conditions: P. falciparum Dd2 in RBCs, LDH growth readout, 72 h; at 2 µM; stronger effect = higher value

SMILES | growth inhibition
CCCCC/C=C/C(=O)NC1CCC(CN2CCC(c3c[nH]c4ccccc34)CC2)CC1 (stereo not given) | 11% (inactive)
COc1ccc(O)c(CN2CCN(c3cc(C)ccc3C)CC2)c1 | 86% (active)
CC[C@H]1CN2CC[C@H]1C[C@@H]2[C@@H](O)c1cc(Cl)nc2ccc(OC)cc12 | 82% (active)
CC(Cc1ccc(Sc2ccccc2)cc1)NCC(O)c1cccc(C(F)(F)F)c1 (stereo not given) | 53% (active)
CC(C)CCNC(=O)c1cc(C(=O)c2cc(F)ccc2O)cn(CCC(C)C)c1=O | 45% (inactive)
O=C(/C=C/c1ccc(Cl)c(Cl)c1)N1CCC(CN2CCC(c3c[nH]c4ccc(O)cc34)CC2)CC1 | 100% (active)
Oc1ccc2[nH]cc(C3=CCN(CCc4ccccc4)CC3)c2c1 | 60% (active)
C/C=C1\CN2CC[C@H]1C[C@H]2[C@H](O)c1ccnc2ccc(O)cc12 | -1% (inactive)
CC[C@H]1CN2CC[C@@H]1C[C@H]2[C@H](O)c1cc(N2CCC(N3CCCCC3)CC2)nc2ccc(OC)cc12 | 77% (active)
S=C(NCC1CCCCC1)NC1CCC(CN2CCC(c3c[nH]c4ccccc34)CC2)CC1 (stereo not given) | 10% (inactive)
COc1cc(C=CC(=O)N2CCC(CN3CCC(c4c[nH]c5ccccc45)CC3)CC2)ccc1O | 25% (inactive)
CCOc1ccc2nccc([C@@H](O)[C@@H]3C[C@@H]4CCN3C[C@@H]4CC)c2c1 | 99% (active) and 51% (active)
CC1(CCCCN2CC=C(c3c[nH]c4ccccc34)CC2)C(=O)Nc2ccccc21 (stereo not given) | 90% (active)
CN1CC=C(c2c[nH]c3ccc(OC(=O)c4ccccc4)cc23)C1 | 97% (active)
Cc1[nH]c2c(C)cc(NS(C)(=O)=O)cc2c1C1CCN(CC2CCN(C(=O)/C=C/c3ccc(Cl)c(Cl)c3)CC2)CC1 | 99% (active)
COC(=O)c1ccc(CC(C)NCC(O)c2cccc(Cl)c2Cl)cc1 (stereo not given) | 98% (active)
Oc1ccc(CN2CCN(CCOC(c3ccc(F)cc3)c3ccc(F)cc3)CC2)cc1Cl | 87% (active)
COC(=O)c1ccc(CC(C)NCC(O)c2ccc(F)c(Cl)c2)cc1 (stereo not given) | 78% (active)
O=C(C=Cc1ccccc1Br)NC1CCC(CN2CCC(c3c[nH]c4ccccc34)CC2)CC1 (stereo not given) | 32% (inactive) and 57% (active)
CC[C@H]1CN2CC[C@H]1C[C@H]2[C@H](O)c1cc(Cl)nc2ccc(OC)cc12 | 92% (active)

SMILES | growth inhibition
CC(=O)C1(c2ccccc2)CCN(CCC2(c3ccc(Cl)c(Cl)c3)CN(C(=O)Nc3cccc(C(F)(F)F)c3)CCO2)CC1 (stereo not given) | 66% (active)
Cc1[nH]c2ccccc2c1C1=CCN(CCCCC23CCCc4cccc(c42)NC3=O)CC1 (stereo not given) | 91% (active)
Oc1ccc2[nH]cc(C3=CCN(Cc4ccccc4)CC3)c2c1 | 67% (active)
CN1CC=C(c2c[nH]c3ccc(Sc4ccccc4)cc23)CC1 | 99% (active)
OC(CNC1CCCCCC1)c1ccc(Cl)c(Cl)c1 (stereo not given) | 98% (active)
CC[C@H]1CN2CC[C@H]1C[C@H]2[C@H](O)c1cc(-c2cccc(F)c2)nc2ccc(OC)cc12 | 97% (active)
COC(=O)c1ccc(CC(C)NCC(O)c2cccc(C(F)(F)F)c2)c(Cl)c1 (stereo not given) | 98% (active)
Cc1ccc(CC(C)NCC(O)c2cccc(Br)c2)cc1 (stereo not given) | 97% (active)
COc1ccc2[nH]cc(C3C[C@H]4CC[C@@H](C3)N4CCC3CCN(C(=O)/C=C/c4ccc(Cl)c(Cl)c4)CC3)c2c1 (stereo not given in full) | 80% (active)
CCOC(C(=O)OCC1CCCN1C(C)C)(c1ccccc1)c1ccccc1 (stereo not given) | 2% (inactive)
CN(C)c1cccc(NC(=O)NC2N=C(c3ccccc3)c3ccccc3N(CC(=O)N(C)c3ccccc3)C2=O)c1 (stereo not given) | 80% (active)
CC(=O)Nc1ccc2[nH]cc(C3CCN(CC4CCC(NC(=O)/C=C/c5ccc(Cl)c(Cl)c5)CC4)CC3)c2c1 (stereo not given) | 99% (active) and 59% (active)
O=C(Cc1cc(=O)oc2cc(O)ccc12)NC1CCC(CN2CCC(c3c[nH]c4ccccc34)CC2)CC1 (stereo not given) | -10% (inactive)
COc1ccc(CN2CCN(CCOC(c3ccccc3)c3ccccc3)CC2)c(O)c1 | 84% (active)
O=C(/C=C/c1c(Cl)cccc1Cl)NC1CCC(CN2[C@@H]3CC[C@H]2CC(c2c[nH]c4ccccc24)C3)CC1 (stereo not given in full) | 18% (inactive)
N#Cc1ccc(N(CC(=O)NCCc2ccccc2)CC2CC2)c2ccccc12 | 48% (inactive)
CC(Cc1ccc(-c2nc3ccccc3[nH]2)cc1)NCC(O)c1cccc(C(F)(F)F)c1 (stereo not given) | 90% (active)
O=C(/C=C/C=C/c1ccccc1)NC1CCC(CN2CCC(c3c[nH]c4ccccc34)CC2)CC1 (stereo not given) | 66% (active)
CN(c1cc(NC(=O)c2ccc(F)cc2)ccn1)C1CCN(Cc2ccc(C#N)cc2)CC1 | 54% (active)
COc1cc(NCCCNC(=O)c2cn(Cc3ccccc3)c3ccccc23)nc2ccccc12 | 66% (active)

Assay: HepG2 cytotoxicity, primary screen, cytotoxicity control for P. falciparum antimalarial project, cell-based, ATP luminescence (AID 2303;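 active = inhibition above 50%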;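 also: 0% = DMSO wells and 100% = digitonin-killed cells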)
Conditions: HepG2 viability, 24-48 h, at 10 µM, stronger effect = higher value

SMILES | inhibition
CCCCC/C=C/C(=O)NC1CCC(CN2CCC(c3c[nH]c4ccccc34)CC2)CC1 (stereo not given) | 19% (inactive)
COc1ccc(O)c(CN2CCN(c3cc(C)ccc3C)CC2)c1 | 7% (inactive)
CC[C@H]1CN2CC[C@H]1C[C@@H]2[C@@H](O)c1cc(Cl)nc2ccc(OC)cc12 | -9% (inactive)
CC(Cc1ccc(Sc2ccccc2)cc1)NCC(O)c1cccc(C(F)(F)F)c1 (stereo not given) | -1% (inactive)
CC(C)CCNC(=O)c1cc(C(=O)c2cc(F)ccc2O)cn(CCC(C)C)c1=O | 14% (inactive)
O=C(/C=C/c1ccc(Cl)c(Cl)c1)N1CCC(CN2CCC(c3c[nH]c4ccc(O)cc34)CC2)CC1 | 44% (inactive)
Oc1ccc2[nH]cc(C3=CCN(CCc4ccccc4)CC3)c2c1 | 11% (inactive)
C/C=C1\CN2CC[C@H]1C[C@H]2[C@H](O)c1ccnc2ccc(O)cc12 | -15% (inactive)
CC[C@H]1CN2CC[C@@H]1C[C@H]2[C@H](O)c1cc(N2CCC(N3CCCCC3)CC2)nc2ccc(OC)cc12 | 0% (inactive)
S=C(NCC1CCCCC1)NC1CCC(CN2CCC(c3c[nH]c4ccccc34)CC2)CC1 (stereo not given) | 29% (inactive)
COc1cc(C=CC(=O)N2CCC(CN3CCC(c4c[nH]c5ccccc45)CC3)CC2)ccc1O | 11% (inactive)
CCOc1ccc2nccc([C@@H](O)[C@@H]3C[C@@H]4CCN3C[C@@H]4CC)c2c1 | 24% (inactive) and 1% (inactive)
CC1(CCCCN2CC=C(c3c[nH]c4ccccc34)CC2)C(=O)Nc2ccccc21 (stereo not given) | 3% (inactive)
CN1CC=C(c2c[nH]c3ccc(OC(=O)c4ccccc4)cc23)C1 | 12% (inactive)
Cc1[nH]c2c(C)cc(NS(C)(=O)=O)cc2c1C1CCN(CC2CCN(C(=O)/C=C/c3ccc(Cl)c(Cl)c3)CC2)CC1 | 33% (inactive)
COC(=O)c1ccc(CC(C)NCC(O)c2cccc(Cl)c2Cl)cc1 (stereo not given) | -1% (inactive)
Oc1ccc(CN2CCN(CCOC(c3ccc(F)cc3)c3ccc(F)cc3)CC2)cc1Cl | 19% (inactive)
COC(=O)c1ccc(CC(C)NCC(O)c2ccc(F)c(Cl)c2)cc1 (stereo not given) | -4% (inactive)
O=C(C=Cc1ccccc1Br)NC1CCC(CN2CCC(c3c[nH]c4ccccc34)CC2)CC1 (stereo not given) | 36% (inactive) and 43% (inactive)
CC[C@H]1CN2CC[C@H]1C[C@H]2[C@H](O)c1cc(Cl)nc2ccc(OC)cc12 | 0% (inactive)

SMILES | inhibition
CC(=O)C1(c2ccccc2)CCN(CCC2(c3ccc(Cl)c(Cl)c3)CN(C(=O)Nc3cccc(C(F)(F)F)c3)CCO2)CC1 (stereo not given) | 24% (inactive)
Cc1[nH]c2ccccc2c1C1=CCN(CCCCC23CCCc4cccc(c42)NC3=O)CC1 (stereo not given) | 9% (inactive)
Oc1ccc2[nH]cc(C3=CCN(Cc4ccccc4)CC3)c2c1 | 1% (inactive)
CN1CC=C(c2c[nH]c3ccc(Sc4ccccc4)cc23)CC1 | 36% (inactive)
OC(CNC1CCCCCC1)c1ccc(Cl)c(Cl)c1 (stereo not given) | -3% (inactive)
CC[C@H]1CN2CC[C@H]1C[C@H]2[C@H](O)c1cc(-c2cccc(F)c2)nc2ccc(OC)cc12 | 34% (inactive)
COC(=O)c1ccc(CC(C)NCC(O)c2cccc(C(F)(F)F)c2)c(Cl)c1 (stereo not given) | -10% (inactive)
Cc1ccc(CC(C)NCC(O)c2cccc(Br)c2)cc1 (stereo not given) | 7% (inactive)
COc1ccc2[nH]cc(C3C[C@H]4CC[C@@H](C3)N4CCC3CCN(C(=O)/C=C/c4ccc(Cl)c(Cl)c4)CC3)c2c1 (stereo not given in full) | 38% (inactive)
CCOC(C(=O)OCC1CCCN1C(C)C)(c1ccccc1)c1ccccc1 (stereo not given) | -1% (inactive)
CN(C)c1cccc(NC(=O)NC2N=C(c3ccccc3)c3ccccc3N(CC(=O)N(C)c3ccccc3)C2=O)c1 (stereo not given) | 1% (inactive)
CC(=O)Nc1ccc2[nH]cc(C3CCN(CC4CCC(NC(=O)/C=C/c5ccc(Cl)c(Cl)c5)CC4)CC3)c2c1 (stereo not given) | 18% (inactive) and 10% (inactive)
O=C(Cc1cc(=O)oc2cc(O)ccc12)NC1CCC(CN2CCC(c3c[nH]c4ccccc34)CC2)CC1 (stereo not given) | 5% (inactive)
COc1ccc(CN2CCN(CCOC(c3ccccc3)c3ccccc3)CC2)c(O)c1 | 19% (inactive)
O=C(/C=C/c1c(Cl)cccc1Cl)NC1CCC(CN2[C@@H]3CC[C@H]2CC(c2c[nH]c4ccccc24)C3)CC1 (stereo not given in full) | 40% (inactive)
N#Cc1ccc(N(CC(=O)NCCc2ccccc2)CC2CC2)c2ccccc12 | 0% (inactive)
CC(Cc1ccc(-c2nc3ccccc3[nH]2)cc1)NCC(O)c1cccc(C(F)(F)F)c1 (stereo not given) | 33% (inactive)
O=C(/C=C/C=C/c1ccccc1)NC1CCC(CN2CCC(c3c[nH]c4ccccc34)CC2)CC1 (stereo not given) | 49% (inactive)
CN(c1cc(NC(=O)c2ccc(F)cc2)ccn1)C1CCN(Cc2ccc(C#N)cc2)CC1 | 13% (inactive)
COc1cc(NCCCNC(=O)c2cn(Cc3ccccc3)c3ccccc23)nc2ccccc12 | 13% (inactive)
